This passage reports AC50 and outcome results from PubChem BioAssay (EPA / NIEHS).

One may read the AC50 as the concentration giving half of the maximal activity seen.

In experiment [1] the test system is TTR (gene 7276). Description: CCTE_GLTED_hTTR_0.125uM: CCTE's human Transthyretin (hTTR) Inhibition Assay, with 0.125uM TTR, Great Lakes Toxicology and Ecology Division (GLTED) Lab (AID 2284431).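 Also: hits lower the fluorescence signal relative to DMSO baseline.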 In outline:
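Fluorescence (380 ex, 475 em) reported the ANSA probe remaining bound to 0.125uM human transthyretin. Chemicals were incubated with the protein for 2 hours; activity was scored as loss of signal against DMSO negative control.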

Experiment [2] in a line: Tanguay_ZF_120hpf_MUSC: Oregon State University Tanguay Lab 120 Hour Post-fertilization zebrafish Assay for Muscle Malformation (AID 2284401). In outline: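 Scored as a binary brightfield endpoint at 120 hpf, fitted versus DMSO. Single dechorionated wild-type (Tropical 5D) zebrafish embryos per well, statically exposed at 28C from 6 hpf onward with final DMSO 0.64%.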
Experiment [3] is described as follows: Tanguay_ZF_120hpf_BRN: Oregon State University Tanguay Lab 120 Hour Post-fertilization zebrafish Assay for Brain Region Malformation (AID 2284402). The essentials: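 Binary brightfield scoring of brain malformation at 120 hpf in 5D wild-type larvae, chorion removed with pronase at 4 hpf. Static exposure began at 6 hpf, 28C, sealed plates, DMSO 0.64% (vol/vol) as vehicle baseline.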

Experiment [4] is described as follows: Tanguay_ZF_120hpf_TCHR: Oregon State University Tanguay Lab 120 Hour Post-fertilization zebrafish Assay for Touch Responsive (AID 2284403). In outline:
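Binary touch-response calls are made at 120 hpf in 5D wild-type zebrafish larvae. These larvae were dechorionated with pronase and exposed singly from 6 hpf in sealed, dark plates at 28 °C with 0.64% DMSO final; dead embryos are excluded.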

Experiment [5] is described as follows: Tanguay_ZF_120hpf_ANY: Oregon State University Tanguay Lab 120 Hour Post-fertilization zebrafish Assay for Any Mortality and Malformation (AID 2284404). The essentials: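 Dechorionated Tropical 5D wild-type embryos, one per well from 6 hpf, static exposure in sealed, dark plates at 28C until 120 hpf, 0.64% DMSO final. Brightfield scoring of mortality and malformations as binary presence/absence, pooling 13 morphology endpoints.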

Experiment [6] is described as follows: CCTE_Padilla_ZF_Score.Craniofacial: CCTE's 144 Hour Post-fertilization zebrafish Assay Score for Craniofacial Malformation, Padilla Lab (AID 2284405). In outline: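 Craniofacial defects were scored at 6 dpf by two blinded observers using stereomicroscopy. Exposure of wild-type embryos began at 6–8 hpf in sealed wells of 10% Hanks' solution at 26C, with chemical removed by rinsing at 5 dpf.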

The nature of experiment [7]: CCTE_Padilla_ZF_Score.Edema: CCTE's 144 Hour Post-fertilization zebrafish Assay Score for Edema Malformation, Padilla Lab (AID 2284406). The essentials:
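Edema scored at 6 dpf by two blinded observers under a stereo microscope, in single outbred wild-type larvae exposed from 6-8 hpf in sealed wells (Hanks', 26C, 14:10 h light) and chemical-free after a 5 dpf rinse.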

A short description of experiment [8]: CCTE_Padilla_ZF_Score.Spine: CCTE's 144 Hour Post-fertilization zebrafish Assay Score for Spine Malformation, Padilla Lab (AID 2284407). The essentials: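 Spine malformation scored at 6 dpf by two independent blinded observers under stereomicroscope, after static sealed exposure from 6–8 hpf at 26C in Hanks' solution with rinse on 5 dpf. Positive-direction fit against DMSO control.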

The nature of experiment [9]: CCTE_Padilla_ZF_Score.Swim_bladder: CCTE's 144 Hour Post-fertilization zebrafish Assay Score for Swim Bladder Malformation, Padilla Lab (AID 2284408). The essentials: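 Swim bladder inflation scored at 6 dpf by two blinded observers under a stereo microscope. Exposure ran from 6–8 hpf in sealed wells of 10% Hanks' at 26C, with rinsing at 5 dpf; DMSO served as baseline.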

Experiment [10] is described as follows: CCTE_Padilla_ZF_Score.Position: CCTE's 144 Hour Post-fertilization zebrafish Assay Score for Position, Padilla Lab (AID 2284409). The essentials:
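Wild-type zebrafish embryos (with chorions) exposed singly from 6–8 hpf in sealed wells of Hanks' solution at 26C, rinsed at 5 dpf. At 6 dpf, blinded assessors scored abnormal water-column position by brightfield stereomicroscopy, relative to DMSO.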

Experiment [11] can be described thus: CCTE_Padilla_ZF_Score.Living: CCTE's 144 Hour Post-fertilization zebrafish Assay Score for Viability, Padilla Lab (AID 2284410).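 Also: larval death at 6 dpf judged by absent heartbeat or coagulation.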 In outline: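 Mortality at 6 dpf, judged as absent heartbeat or coagulation by two blinded observers, after sealed static exposure beginning at 6–8 hpf at 26C. Larvae were rinsed free of chemical at 5 dpf, and activity was fitted relative to DMSO.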

Experiment [12] in a line: CCTE_Padilla_ZF_Score.General: CCTE's 144 Hour Post-fertilization zebrafish Assay Score for General Malformation, Padilla Lab (AID 2284411). The essentials: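 Malformation, death and hatching were scored at 6 dpf by two blinded observers under a stereo microscope. Embryos were dosed singly from 6-8 hpf in sealed plates of 10% Hanks' at 26C and rinsed on 5 dpf; DMSO baseline.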

A short description of experiment [13]: CCTE_Padilla_ZF_Score.Tail: CCTE's 144 Hour Post-fertilization zebrafish Assay Score for Tail Malformation, Padilla Lab (AID 2284414). In outline: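 Tail malformations were scored at 6 dpf by two blinded assessors under a stereo microscope. Chorionated embryos had been exposed from 6-8 hpf in sealed wells of 10% Hanks' at 26 C, then rinsed free of chemical at 5 dpf.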

Experiment [14] is described as follows: CCTE_Padilla_ZF_Score.Blood_pooling: CCTE's 144 Hour Post-fertilization zebrafish Assay Score for Blood Pooling, Padilla Lab (AID 2284415). In outline:
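Blood pooling was scored at 6 dpf under a stereo microscope by two blinded assessors, fitted upward against DMSO. Single embryos were dosed at 6–8 hpf in 10% Hanks', kept sealed at 26C (14:10 h cycle) and rinsed at 5 dpf.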

Experiment [15] can be described thus: CCTE_Padilla_ZF_Score.Any: CCTE's 144 Hour Post-fertilization zebrafish Assay Score for Any Mortality or Malformation, Padilla Lab (AID 2284416). The essentials:
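Wild-type zebrafish embryos with chorions, one per well in 10% Hanks' from 6–8 hpf, dosed in sealed plates at 26 C, 14:10 h light:dark; rinsed at 5 dpf; blinded scoring at 6 dpf for death or malformation, versus DMSO.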

“And” between values parts separate entries of the source, which are not always exact repeats. Identical values can stand only once. The source holds several records for some structures; these can differ, active in one and inactive in another. The source made the active and inactive calls. The calls were made as follows: active = hit-call score of the fitted dose curve at least 0.9, where 1 is the maximum; inactive = score below 0.9.

Regarding `Oc1cc(Cl)ccc1Oc1ccc(Cl)cc1Cl`, in experiment [1], the AC50 is 0.219 µM (active).

As for `O=C(O)C(F)(F)C(F)(F)C(F)(F)C(F)(F)C(F)(F)C(F)(F)C(F)(F)F`, the call in experiment [2], in [3], in experiment [4], in [5], in [6] and in [7] was inactive. The result in [8], in [9], in experiment [10], in experiment [11], in experiment [12] and in experiment [13] was inactive. Further, the outcome in experiment [14] and in experiment [15] was inactive. Also, the AC50 was 2.43 µM (active) and 81.8 µM (active) in experiment [15]; 159 nM (active) and 82.9 nM (active) in [1].

With `Oc1ccc(Cl)cc1Cc1ccccc1`, the AC50 in experiment [1] was 0.455 µM (active).

For `ClC1C(Cl)C(Cl)C(Cl)C(Cl)C1Cl` (centres undefined), in experiment [12], the AC50 was 8.89 µM (active).

`O=S(=O)(O)C(F)(F)C(F)(F)C(F)(F)C(F)(F)C(F)(F)C(F)(F)C(F)(F)C(F)(F)F`: the call in experiment [2], in experiment [3], in experiment [4], in experiment [8] and in experiment [14] was inactive. Also, the AC50 in [3] was 46 µM (active); in experiment [4], 51.8 µM (active); in [5], 32.7 µM (active) and 16.7 µM (active); in [6], 8.88 µM (active) and 9.43 µM (active); in experiment [7], 8.88 µM (active) and 7.83 µM (active); in [8], 26.6 µM (active). Also, the AC50 in experiment [9] is 8.69 µM (active) and 3.21 µM (active); in [10] it was 8.18 µM (active) and 3.91 µM (active); in experiment [11], 10.7 µM (active) and 21.1 µM (active); in [12] it was 8.72 µM (active) and 4.84 µM (active); in [13], 8.73 µM (active) and 32.7 µM (active); in experiment [14] it was 10 µM (active). Besides, the AC50 in [15] was 8.52 µM (active) and 3.26 µM (active); in experiment [1] it was 115 nM (active) and 159 nM (active).

Consider `O=C(O)CCCOc1ccc(Cl)cc1Cl`, for which, in experiment [1], the AC50 was 2.54 µM (active).

On to `CCCN(CCC)c1c([N+](=O)[O-])cc(C(F)(F)F)cc1[N+](=O)[O-]`, for which the AC50 in experiment [1] is 26.1 µM (active).

Consider `O=C(O)COc1ccc(Cl)cc1Cl`, for which, in [1], the AC50 is 8.12 µM (active) and 10.7 µM (active).

For `COP(=S)(OC)Oc1ccc([N+](=O)[O-])cc1`, the AC50 in experiment [1] is 21.3 µM (active).

With `C#CCN1C(=O)COc2cc(F)c(N3C(=O)C4=C(CCCC4)C3=O)cc21`, in [1], the AC50 was 13.3 µM (active).

Take `COP(=S)(OC)Oc1ccc(SC)c(C)c1`: in experiment [1], the AC50 is 6.11 µM (active).
